# Results filed as inconclusive are left out. Calls of active or inactive are those of the source. Calls come from the whole dose curve; as a rule, active = well fitted inhibition curve with a large enough effect in the repeat runs; inconclusive = weak or mixed curves, or effect the other way; inactive = no such curve, though single readings can be large or run the other way.
# Target: Androgen receptor (Homo sapiens) (UniProt P10275)
# Assay: qHTS assay to identify small molecule antagonists of the androgen receptor (AR) signaling pathway using the MDA cell line (AID 743042; note: nearly all actives have a fitted effect of over 55% in size)
# Details: MDA-kb2 AR-luc, MMTV luciferase, R1881 antagonist, 16 h; series mostly up to 70.3 µM; activity change, negative = inhibition: at the top concentration
# Summary of the method: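 MDA-kb2 cells (human breast carcinoma, stably carrying an MMTV-luciferase reporter responsive to AR and GR) were plated at 3,000 cells/well and preincubated 5 hr at 37C, then given compound plus R1881 agonist for 16 h. ONE-Glo luminescence was read.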
# % is set by controls: 0 for no effect and ±100 for the full control effect.
# Androgen receptor (Homo sapiens), sequence (P10275 whole entry, looked up): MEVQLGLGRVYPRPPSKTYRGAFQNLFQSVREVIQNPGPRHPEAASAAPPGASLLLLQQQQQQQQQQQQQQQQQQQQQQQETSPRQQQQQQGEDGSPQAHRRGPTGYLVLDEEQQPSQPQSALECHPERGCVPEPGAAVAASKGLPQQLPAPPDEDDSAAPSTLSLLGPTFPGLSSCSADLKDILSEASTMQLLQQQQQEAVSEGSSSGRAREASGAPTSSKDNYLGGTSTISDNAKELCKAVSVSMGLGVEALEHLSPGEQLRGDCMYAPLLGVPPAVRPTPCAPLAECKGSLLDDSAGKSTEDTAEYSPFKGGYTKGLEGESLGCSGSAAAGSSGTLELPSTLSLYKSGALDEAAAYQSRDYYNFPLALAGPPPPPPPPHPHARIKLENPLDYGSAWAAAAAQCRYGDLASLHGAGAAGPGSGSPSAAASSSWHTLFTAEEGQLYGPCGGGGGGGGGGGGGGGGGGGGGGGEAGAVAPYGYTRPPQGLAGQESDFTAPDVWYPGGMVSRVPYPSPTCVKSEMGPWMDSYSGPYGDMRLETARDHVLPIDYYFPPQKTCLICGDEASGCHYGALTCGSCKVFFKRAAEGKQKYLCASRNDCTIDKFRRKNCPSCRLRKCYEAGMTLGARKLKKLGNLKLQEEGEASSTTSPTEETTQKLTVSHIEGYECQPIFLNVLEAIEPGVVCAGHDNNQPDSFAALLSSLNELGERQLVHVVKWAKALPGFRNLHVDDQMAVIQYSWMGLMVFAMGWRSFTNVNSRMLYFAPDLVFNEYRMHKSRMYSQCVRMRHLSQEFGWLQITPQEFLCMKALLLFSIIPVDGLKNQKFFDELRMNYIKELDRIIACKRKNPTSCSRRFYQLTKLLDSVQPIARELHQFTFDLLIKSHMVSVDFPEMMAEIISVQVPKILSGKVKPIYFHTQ
SMILES,"activity change, negative = inhibition",Potency
O=C1C(Cl)C(CCl)CN1c1cccc(C(F)(F)F)c1 (stereo not drawn),-11.1% (inactive),–
NCCCNCCCN,-0.0343% [at 95 µM] (inactive),–
CC(C)=CCOc1c2occc2cc2ccc(=O)oc12,8.04% (inactive),–
CCOP(=S)(OCC)Oc1nc(Cl)c(Cl)cc1Cl,–,inactive
Nc1ccc([N+](=O)[O-])cc1[N+](=O)[O-],1.16% (inactive),–
CO[C@@H]1[C@H](OC(=O)NC(=O)CCl)CC[C@]2(CO2)[C@H]1[C@@]1(C)O[C@@H]1CC=C(C)C,-19.5% [at 32.5 µM] (inactive),–
Cc1cc(=O)[nH]o1,-0.679% [at 95 µM] (inactive),–
CCOC(=O)COc1cc(-c2nn(C)c(OC(F)F)c2Cl)c(F)cc1Cl,1.21% (inactive),–

# Reference: PubChem BioAssay (Tox21)
